About 2,200 (0.71%) of roughly 310,000 compounds showed an effect of 50% or more. Effects have a minus sign here. Only a selection was taken, and strong results are over-represented in it overall.

human ether-à-go-go-related gene (hERG) potassium channel, sequence (Q12809 whole entry, looked up): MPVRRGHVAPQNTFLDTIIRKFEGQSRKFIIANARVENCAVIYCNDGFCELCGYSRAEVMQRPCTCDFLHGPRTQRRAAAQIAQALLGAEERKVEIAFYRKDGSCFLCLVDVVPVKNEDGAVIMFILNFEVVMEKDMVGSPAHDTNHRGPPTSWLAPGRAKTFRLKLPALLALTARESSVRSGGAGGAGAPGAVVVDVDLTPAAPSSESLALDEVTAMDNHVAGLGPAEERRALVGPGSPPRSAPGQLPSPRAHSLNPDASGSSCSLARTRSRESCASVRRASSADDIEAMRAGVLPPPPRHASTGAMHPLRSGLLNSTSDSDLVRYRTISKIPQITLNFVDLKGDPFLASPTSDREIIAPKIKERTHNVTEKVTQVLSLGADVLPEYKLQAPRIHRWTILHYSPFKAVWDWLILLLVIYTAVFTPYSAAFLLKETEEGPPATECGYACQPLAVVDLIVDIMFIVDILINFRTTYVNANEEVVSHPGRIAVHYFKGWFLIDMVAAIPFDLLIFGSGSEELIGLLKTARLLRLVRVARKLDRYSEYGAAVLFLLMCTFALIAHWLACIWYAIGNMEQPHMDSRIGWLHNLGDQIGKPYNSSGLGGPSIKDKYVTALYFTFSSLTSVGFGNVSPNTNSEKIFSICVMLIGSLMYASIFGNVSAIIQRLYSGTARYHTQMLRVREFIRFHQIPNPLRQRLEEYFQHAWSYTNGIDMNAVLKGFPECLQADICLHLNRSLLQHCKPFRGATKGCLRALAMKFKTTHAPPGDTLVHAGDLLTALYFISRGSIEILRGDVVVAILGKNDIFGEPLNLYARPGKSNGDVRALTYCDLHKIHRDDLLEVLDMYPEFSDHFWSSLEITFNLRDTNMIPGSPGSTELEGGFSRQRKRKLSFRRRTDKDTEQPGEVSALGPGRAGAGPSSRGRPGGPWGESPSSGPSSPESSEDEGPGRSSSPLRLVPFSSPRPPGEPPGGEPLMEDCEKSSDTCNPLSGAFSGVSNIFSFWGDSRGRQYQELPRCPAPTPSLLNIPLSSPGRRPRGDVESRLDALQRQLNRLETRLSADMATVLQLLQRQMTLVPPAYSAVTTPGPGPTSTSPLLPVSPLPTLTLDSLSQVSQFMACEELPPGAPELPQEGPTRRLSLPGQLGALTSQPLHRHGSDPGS

The assay concerns the target human ether-à-go-go-related gene (hERG) potassium channel (human, UniProt Q12809). Put plainly: primary screen, population patch clamp on CHO cells stably expressing hERG; higher = less effect of the substance.
Regarding `Cc1ccc(C(=O)Nc2nc3ccccc3n2CCN2CCCC2)cc1`, the “hERG current change (%, negative = inhibition) at 1uM” value came to -19.5%.
Then `CC(C)N1CCN(Cc2cccn2-c2ccccn2)CC1CCO` (stereo not drawn), with -16%; and `COCCCNC(=O)CC(C)c1ccccc1` (stereo not drawn), with 8.27%.
On to `CCCCNC(=O)c1cc2c(=O)n3cccc(C)c3nc2n(CCN2CCOCC2)c1=N`, for which the “hERG current change (%, negative = inhibition) at 1uM” value is -92.4%.
Then `CCOC(=O)C(C)Oc1ccc(C2NC(=O)NC(C)=C2C(C)=O)cc1Br` (stereo not drawn), with 4.32%; and `Cc1ccc(CNS(=O)(=O)c2ccc3c(c2)C(C)(C)C(=O)N3C)cc1`, with 7.06%; and `CC1CC(C)CN(c2cc(=O)n(Cc3ccc(F)cc3)c(=O)[nH]2)C1` (stereo not drawn), with 17.9%.
Then `Cn1c(CCN2CCCCC2)nc2cc([N+](=O)[O-])ccc21`, with -54.8%; and `CCN1CCN(c2nn3c(=O)c4ccccc4nc3c3ccccc23)CC1`, with -71.5%; and `O=C(CSc1ccc2nnc(-c3ccccn3)n2n1)N1CCN(c2ccccc2)CC1`, with -89.9%.
Take `O=C(Nc1ccc(F)cc1)N1CCCC(c2nc3c(nnn3Cc3ccccc3Cl)c(=O)[nH]2)C1` (stereo not drawn): the “hERG current change (%, negative = inhibition) at 1uM” value is listed as 13.4%.
With `CCCCCc1n[nH]c2c1CCCC2` the figure was 9.3%; with `N#Cc1cccnc1N1CCN(C(=O)c2cccs2)CC1`, 7.29%.
Then `Cc1cc(=O)c(C(=O)O)nn1-c1cccc(C(F)(F)F)c1`, with -78.9%; and `CCCCN(C(=O)Nc1ccc(Cl)cc1)C1CCN(C(C)=O)CC1`, with -19.1%.
With `CCc1cc(=O)oc2c(C)c(OCC(=O)NCCCn3ccnc3)ccc12` the figure was 5.28%; with `CCOc1ccc(Cl)cc1Nc1nc(NCCO)nc(N2CCCC2)n1`, 5.92%.
On to `Cn1c(CN2CCN(C(=O)c3ccccc3)CC2)nc2cc([N+](=O)[O-])ccc21`, for which the “hERG current change (%, negative = inhibition) at 1uM” value was -29.6%.
Then `COc1ccc(CN2CCN(Cc3cc(=O)oc4cc(C)ccc34)CC2)c(OC)c1OC`, with -87.6%.
For `CC1CCN(CC(=O)Nc2ccccc2C(=O)NC2CC2)CC1`, the “hERG current change (%, negative = inhibition) at 1uM” value amounted to 5.31%.
Then `CCN1CCN(c2ccc(NC(=O)c3ccc(F)cc3)cc2Cl)CC1`, with -66.8%; and `Cc1ccc(CSc2nnc3ccc(-c4ccncc4)nn23)cc1`, with -3.17%.
With `COc1ccc(-c2[nH]ncc2CN2CCN(c3ccc(F)cc3)CC2)cc1` the figure was -4.53%; with `Cc1ccc(S(=O)(=O)N2CCOC2CNC(=O)C(=O)NCCCc2ccccc2)cc1` (stereo not drawn), 5.36%.
With `COc1ccc(CNC(=O)C(C)Sc2nc3ccccc3c(=O)n2CC2CCCO2)cc1` (stereo not drawn) the figure was -17.5%; with `Cl.OC(COC(c1ccc(Cl)cc1)c1ccc(Cl)cc1)CN1CCN(c2ccccn2)CC1` (stereo not drawn), -79.7%; with `COCCn1c(C)cc(/C=C2\NC(=S)N(C)C2=O)c1C`, 9.65%.
Regarding `CCOc1ccc(NC(=O)CCNC(=O)Cn2cnc3ccccc3c2=O)cc1`, the “hERG current change (%, negative = inhibition) at 1uM” value worked out at 18.9%.
With `CC(C)=CCCC(C)CN1CCC(n2nccc2NC(=O)C2CCCC2)CC1` (stereo not drawn) the figure was -50.3%; with `CCOc1ccccc1N1CCN(C(=O)c2cccc(S(=O)(=O)N3CCOCC3)c2)CC1`, 10.8%.
With `CCCCOc1ccc(CSC(=N)N)cc1[N+](=O)[O-].Cl` the figure was -26.4%; with `Clc1ncc(CSc2ccccc2)s1`, 5.7%.
Then `CN(Cc1c(F)cccc1Cl)C(=O)CNC(=O)c1ccc2c(c1)OCO2`, with 13.8%; and `Cc1ccc(Cl)cc1N1CCN(C(=O)c2cc3c(=O)[nH]c4ccccc4c3n2C)CC1`, with 10.4%; and `Cc1ccc(C(=O)c2c3ccc([N+](=O)[O-])cc3[n+]([O-])n2CCCC(N)=O)cc1`, with -11.4%.
Regarding `N=C(N)Cc1ccccc1Sc1ccccc1.O=C(O)/C=C\C(=O)O`, the “hERG current change (%, negative = inhibition) at 1uM” value worked out at 5.87%.
For `CC1CC(C)(C)NC(=S)N1CCCC(=O)N1CCN(c2ccc(F)cc2)CC1` (stereo not drawn), the “hERG current change (%, negative = inhibition) at 1uM” value is listed as -4.06%.
Then `Cc1ccc(C(=O)NCCN2C3=NC[C@H](C)N3C[C@H]2Cc2ccc(O)cc2)cc1Br`, with 9.94%; and `O=C(COc1ccc(S(=O)(=O)N2CCOCC2)cc1)N1CCCCCC1`, with 25.1%; and `Cn1c(Nc2ccccc2)nc2ccccc21`, with 8.25%.
With `COc1ccc(C(=O)N2CCN(C3CCN(Cc4ccccc4)CC3)CC2)cc1OC` the figure was -14.5%; with `Cn1c(CCN2CCN(c3ccccn3)CC2)nc2cc(NC(=O)COc3ccccc3)ccc21`, -67%.
Then `Cc1oc(-c2ccccc2F)nc1CN1CCC(C(=O)NC2CC2)CC1`, with 0.032%.
For the compound `Cc1ccc(NC(=O)/C=C/c2ccc([N+](=O)[O-])s2)c(C)c1`, the “hERG current change (%, negative = inhibition) at 1uM” value turned out to be 10.5%.
With `Cc1ccc(C(=O)N/C(=C/c2cccs2)C(=O)NCCCn2ccnc2)cc1` the figure was -50%; with `COc1ccc(NC(=O)CN2CCN(Cc3ccc4c(c3)OCO4)CC2)cc1OC.O=C(O)C(=O)O`, 4.15%; with `CSc1nnc(Cc2sc(-c3ccccc3)nc2-c2ccccc2)o1`, 12.1%.
Then `Cc1nc(NCc2ccco2)c2c3c(sc2n1)CCC3`, with 2.14%; and `COC(=O)C1=C(C)N(C)C(C)=C(C(=O)OC)C1c1ccc(F)c(Br)c1`, with 6.36%.
As to `O=C(CSc1ccccc1)N1CCCC(N2CCN(c3ccc(F)cc3)CC2)C1` (stereo not drawn), the “hERG current change (%, negative = inhibition) at 1uM” value is recorded as -56%.
Then `CC(C)CCNC(=O)c1cc(-c2cccs2)nc2ccccc12`, with 2.51%; and `CCCc1cc(=O)oc2c(C)c(OCC(=O)NCCN3CCOCC3)ccc12`, with -6.02%; and `CCN1/C(=C/C(C)=C/c2sc3ccccc3[n+]2CC)Sc2ccccc21.[I-]`, with 10.6%.
In the case of `CCCCn1c(O)c(C(=O)/C=C/c2ccc3c(c2)OCO3)c(=O)[nH]c1=O`, the “hERG current change (%, negative = inhibition) at 1uM” value is recorded as 11.9%.
With `Cc1ccccc1N(C(=O)Cc1cccs1)C(C(=O)NC1CCCCC1)c1cn(C)nc1C` (stereo not drawn) the figure was -0.242%; with `Clc1ccc2[nH]c3c(NCCN4CCOCC4)ncnc3c2c1`, -2.76%.
For `CCOC(=O)c1c(C2CC2)csc1NC(=O)CSCc1c(C)noc1C`, the “hERG current change (%, negative = inhibition) at 1uM” value is listed as 11.4%.

Source of the values: PMC4336329 (PLoS ONE, 2015).
